Laboratory results: PubChem BioAssay (Tox21)
Inconclusive results are not listed. Active and inactive are the calls of the source. Unless noted, the call rests on the fitted dose curve; in most records, active means well fitted curve in the direction sought with a large enough effect in the repeat runs; inconclusive means weak or mixed curves; inactive means no such curve, though single readings can be large; an effect the other way counts as inactive or inconclusive.

What was measured:
[1] = A CellTox Green Cytotoxicity Assay to monitor cytotoxicity in HepG2 cells - 24 hour (AID 1224878); further: nearly all actives have a fitted effect of over 45% in size
Outline: (§1)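 Cells and non-lytic dye reagent are dispensed together (600 HepG2 cells/well) and incubated 5 h before DMSO compound transfer. Kinetic fluorescence is then recorded in the same wells during 40 h at 37 C.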

[2] = A CellTox Green Cytotoxicity Assay to monitor cytotoxicity in HepG2 cells - 40 hour (AID 1224879); further: nearly all actives have a fitted effect of over 40% in size
Outline: as §1

[3] = qHTS RealTime-Glo MT Cell Viability Assay in HEK293 cells - 0 hour (AID 1224880); further: top concentration of the series differs between compounds; nearly all actives have a fitted effect of over 45% in size
Outline: (§2)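 Real-time viability in HEK293: signal arises when living cells convert a prosubstrate for NanoLuc in the medium, so luminescence tracks viable cell number. Compound (23 nL, DMSO) added 5 h post-seeding; kinetic reads at 0–40 h, 37 C.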

[4] = A CellTox Green Cytotoxicity Assay to monitor cytotoxicity in HEK293 cells - 32 hour (AID 1224881); further: nearly all actives have a fitted effect of over 40% in size
Outline: (§3)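 Cells (HEK293, 600/well) and dye reagent are dispensed together. After 5 h at 37 C, 23 nL compound is pinned in. Plates stay at 37 C for 40 h with fluorescence read at 0h, 8h, 16h, 24h, 32h and 40h.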

[5] = A CellTox Green Cytotoxicity Assay to monitor cytotoxicity in HepG2 cells - 0 hour (AID 1224882); further: nearly all actives have a fitted effect of over 35% in size
Outline: as §1

[6] = A CellTox Green Cytotoxicity Assay to monitor cytotoxicity in HepG2 cells - 32 hour (AID 1224883); further: nearly all actives have a fitted effect of over 50% in size
Outline: as §1

[7] = A CellTox Green Cytotoxicity Assay to monitor cytotoxicity in HEK293 cells - 8 hour (AID 1224884); further: nearly all actives have a fitted effect of over 35% in size
Outline: as §3

[8] = qHTS RealTime-Glo MT Cell Viability Assay in HepG2 cells - 16 hour (AID 1224885); further: nearly all actives have a fitted effect of over 50% in size
Outline: (§4)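 Viability was tracked continuously by NanoLuc luminescence from prosubstrate reduced by living HepG2 cells, at successive time points over 40 h of compound exposure. Cells with reagent were preincubated 5 h at 37 °C before compound addition.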

[9] = qHTS RealTime-Glo MT Cell Viability Assay in HEK293 cells - 24 hour (AID 1224886); further: top concentration of the series differs between compounds; nearly all actives have a fitted effect of over 50% in size
Outline: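 Viability tracked continuously by luminescence as live cells reduce a prosubstrate for NanoLuc; HEK293 cells preincubated 5 h, compound-treated at 37 C, and read at 0, 8, 16, 24, 32 and 40 h.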

[10] = qHTS RealTime-Glo MT Cell Viability Assay in HEK293 cells - 8 hour (AID 1224887); further: top concentration of the series differs between compounds; nearly all actives have a fitted effect of over 50% in size
Outline: as §2

[11] = A CellTox Green Cytotoxicity Assay to monitor cytotoxicity in HEK293 cells - 16 hour (AID 1224888); further: nearly all actives have a fitted effect of over 35% in size
Outline: as §3

[12] = qHTS RealTime-Glo MT Cell Viability Assay in HepG2 cells - 0 hour (AID 1224889); further: nearly all actives have a fitted effect of over 50% in size
Outline: as §4

[13] = A CellTox Green Cytotoxicity Assay to monitor cytotoxicity in HepG2 cells - 8 hour (AID 1224890); further: nearly all actives have a fitted effect of over 45% in size
Outline: as §1

[14] = qHTS assay to identify small molecule antagonists of the estrogen receptor alpha (ER-alpha) signaling pathway using the BG1 cell line in the presence of 0.1 nM 17-beta-estradiol - cell viability counter screen (AID 1259241); further: nearly all actives have a fitted effect of over 40% in size
Outline: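 VM7Luc4E2 cells (endogenous full-length ER-alpha, 4xERE-luciferase), cultured 5 days in charcoal-stripped serum, exposed to compounds with 0.1 nM 17beta-estradiol (final) for 22 hr at 37C. Viability read in same wells as live-cell protease fluorescence after 30 min.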

[15] = qHTS assay to identify small molecule antagonists of the androgen receptor (AR) signaling pathway using the MDA cell line in the presence of 0.5 nM R1881 - cell viability counter screen (AID 1259242); further: nearly all actives have a fitted effect of over 45% in size
Outline: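 Steps: plate MDA-kb2 cells, rest 5 hr at 37C without CO2; pin in compounds in DMSO; add R1881 to 0.5 nM final; incubate 16 hr; add CellTiter-Fluor, 30 min; read fluorescence.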

[16] = target: Androgen receptor (Homo sapiens) (UniProt P10275); experiment: qHTS assay to identify small molecule antagonists of the androgen receptor (AR) signaling pathway using the MDA cell line in the presence of 0.5 nM R1881 (AID 1259243); further: nearly all actives have a fitted effect of over 50% in size
Sequence of Androgen receptor (Homo sapiens) (P10275 whole entry, looked up): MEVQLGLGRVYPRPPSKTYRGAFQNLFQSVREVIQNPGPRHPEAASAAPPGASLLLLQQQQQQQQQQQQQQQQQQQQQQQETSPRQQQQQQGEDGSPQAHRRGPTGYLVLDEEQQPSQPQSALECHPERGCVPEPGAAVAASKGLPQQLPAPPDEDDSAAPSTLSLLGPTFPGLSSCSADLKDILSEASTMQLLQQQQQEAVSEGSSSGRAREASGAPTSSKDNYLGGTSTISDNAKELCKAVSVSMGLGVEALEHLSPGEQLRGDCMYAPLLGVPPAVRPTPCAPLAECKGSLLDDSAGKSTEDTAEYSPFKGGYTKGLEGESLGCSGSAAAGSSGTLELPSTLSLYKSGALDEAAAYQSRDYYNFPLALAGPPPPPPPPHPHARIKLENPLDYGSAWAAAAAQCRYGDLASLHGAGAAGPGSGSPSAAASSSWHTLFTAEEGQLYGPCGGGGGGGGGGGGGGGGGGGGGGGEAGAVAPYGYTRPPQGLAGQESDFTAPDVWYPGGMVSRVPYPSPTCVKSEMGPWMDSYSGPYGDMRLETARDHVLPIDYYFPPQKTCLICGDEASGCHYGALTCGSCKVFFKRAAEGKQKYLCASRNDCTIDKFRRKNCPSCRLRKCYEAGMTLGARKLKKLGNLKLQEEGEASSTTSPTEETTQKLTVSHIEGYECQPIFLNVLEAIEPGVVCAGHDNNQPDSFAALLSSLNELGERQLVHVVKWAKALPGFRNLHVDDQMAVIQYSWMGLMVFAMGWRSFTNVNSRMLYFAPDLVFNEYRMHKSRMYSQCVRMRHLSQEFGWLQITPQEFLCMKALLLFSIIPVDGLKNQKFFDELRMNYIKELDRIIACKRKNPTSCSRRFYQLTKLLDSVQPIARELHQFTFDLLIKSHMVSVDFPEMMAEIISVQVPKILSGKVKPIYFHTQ
Outline: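 Stably transfected MDA-kb2 cells express luciferase from an MMTV promoter bearing both AR and GR response elements. Compounds plus 0.5 nM R1881 (final) were incubated 16 hr at 37C without CO2, then luminescence measured.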

[17] = qHTS assay to identify small molecule HDAC inhibitors (AID 1259364)
Outline: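 Cells (HCT-116, wild type) are seeded at 1,500 per well, incubated overnight, treated with compound in DMSO for 2 hr, then developed with HDAC-Glo I/II reagent for 30 min at room temperature.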

[18] = qHTS assay to identify small molecule HDAC inhibitors - cell viability counter screen (AID 1259365)
Outline: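 Wild-type HCT-116 cells, 1,500/well, cultured overnight, then compound-treated 2 h at 37 C. Viability measured as ATP luminescence with CellTiter-Glo after 30 min at room temperature.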

[19] = target: Estrogen receptor (Homo sapiens) (UniProt P03372); experiment: qHTS assay to identify small molecule antagonists of the estrogen receptor alpha (ER-alpha) signaling pathway using the BG1 cell line in the presence of 0.1 nM 17-beta-estradiol (AID 1259244); further: nearly all actives have a fitted effect of over 50% in size
Sequence of Estrogen receptor (Homo sapiens) (P03372 whole entry, looked up): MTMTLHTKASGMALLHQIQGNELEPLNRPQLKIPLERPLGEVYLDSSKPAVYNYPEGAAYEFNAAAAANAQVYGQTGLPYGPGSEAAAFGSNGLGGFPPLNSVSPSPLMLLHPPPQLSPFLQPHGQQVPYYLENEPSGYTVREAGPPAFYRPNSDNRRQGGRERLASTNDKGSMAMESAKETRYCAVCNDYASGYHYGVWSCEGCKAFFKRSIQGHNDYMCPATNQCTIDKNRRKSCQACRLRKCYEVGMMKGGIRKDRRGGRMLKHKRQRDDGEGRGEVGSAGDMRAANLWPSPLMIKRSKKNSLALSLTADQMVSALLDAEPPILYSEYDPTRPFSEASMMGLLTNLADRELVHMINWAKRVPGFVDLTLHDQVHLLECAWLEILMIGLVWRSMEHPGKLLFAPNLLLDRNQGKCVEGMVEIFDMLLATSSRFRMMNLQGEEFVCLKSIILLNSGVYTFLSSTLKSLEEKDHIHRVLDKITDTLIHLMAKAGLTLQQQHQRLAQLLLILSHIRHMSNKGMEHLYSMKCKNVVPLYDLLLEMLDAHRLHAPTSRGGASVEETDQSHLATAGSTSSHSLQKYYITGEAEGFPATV
Outline: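 Antagonist mode: compounds in DMSO are pinned onto VM7Luc4E2 reporter cells, 0.1 nM final 17beta-estradiol is added, and after 22 h at 37C luciferase luminescence is measured with ONE-Glo.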

[20] = qHTS assay to identify small molecule phospholipidosis (PLD) inducers (AID 1259344; active means well fitted curve in the direction sought with a large enough effect; an effect the other way counts as inactive or inconclusive)
Outline: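 Accumulated phospholipid, stained red by LipidTOX during 24 h compound treatment of HepG2 cells at 37 C, is quantified from images as pit number and intensity, normalised per cell using Hoechst-stained nuclei.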
On the % scale 0 is the no-effect control and ±100 the full control effect.

O=C1c2ccccc2C(=O)N1CO
inactive: Potency [1] | Potency [2] | Potency [3] | Potency [4] | Potency [5] | Potency [6] | Potency [7] | outcome [8] | outcome [9] | outcome [10] | Potency [11] | Potency [12] | Potency [13] | outcome [14] | outcome [15] | Potency [16] | Potency [17] | outcome [18]

CC(=O)OC/C=C(/C)CCC=C(C)C
inactive: Potency [1] | Potency [2] | Potency [3] | Potency [4] | Potency [5] | Potency [6] | Potency [7] | outcome [8] | outcome [9] | outcome [10] | Potency [11] | Potency [12] | Potency [13] | outcome [14] | outcome [15] | outcome [19] | Potency [17] | outcome [18]

C[Si](C)(C)O[Si](O)(O)O
inactive: Potency [1] | Potency [2] | Potency [3] | Potency [4] | Potency [5] | Potency [6] | Potency [7] | outcome [8] | outcome [9] | outcome [10] | Potency [11] | Potency [12] | Potency [13] | outcome [14] | outcome [15] | outcome [19] | Potency [17] | outcome [18]

O=C(O)/C=C(\CC(=O)O)C(=O)O
inactive: Potency [1] | Potency [2] | Potency [3] | Potency [4] | Potency [5] | Potency [6] | Potency [7] | outcome [8] | outcome [9] | outcome [10] | Potency [11] | Potency [12] | Potency [13] | outcome [14] | outcome [15] | outcome [19] | Potency [20] | Potency [17] | outcome [18]

CCOC(=O)CC(C(C)=O)C(C)=O
inactive: Potency [1] | Potency [2] | Potency [3] | Potency [4] | Potency [5] | Potency [6] | Potency [7] | outcome [8] | outcome [9] | outcome [10] | Potency [11] | Potency [12] | Potency [13] | outcome [14] | outcome [15] | outcome [19] | Potency [17] | outcome [18]

COC(=O)/C=C(\C)CCC=C(C)C
inactive: Potency [1] | Potency [2] | Potency [3] | Potency [4] | Potency [5] | Potency [6] | Potency [7] | outcome [8] | outcome [9] | outcome [10] | Potency [11] | Potency [12] | Potency [13] | outcome [14] | outcome [15] | outcome [19] | Potency [17] | outcome [18]

CCOC(=O)CN1CCCC1=O
inactive: Potency [1] | Potency [2] | Potency [3] | Potency [4] | Potency [5] | Potency [6] | Potency [7] | outcome [8] | outcome [9] | outcome [10] | Potency [11] | Potency [12] | Potency [13] | outcome [14] | outcome [15] | outcome [19] | Potency [17] | outcome [18]

NS(=O)(=O)c1cc2c(cc1C(F)(F)F)NCNS2(=O)=O
inactive: Potency [1] | Potency [2] | Potency [3] | Potency [4] | Potency [5] | Potency [6] | Potency [7] | outcome [8] | outcome [9] | outcome [10] | Potency [11] | Potency [12] | Potency [13] | outcome [14] | outcome [15] | outcome [19] | Potency [20] | Potency [17] | outcome [18]

CC(C)(O)CCCC1=CCC(C=O)CC1 (stereo not drawn)
inactive: Potency [1] | Potency [2] | Potency [3] | Potency [4] | Potency [5] | Potency [6] | Potency [7] | outcome [8] | outcome [9] | outcome [10] | Potency [11] | Potency [12] | Potency [13] | outcome [14] | outcome [15] | outcome [19] | outcome [18]

CCN(CC)CC
inactive: Potency [1] | Potency [2] | Potency [3] | Potency [4] | Potency [5] | Potency [6] | Potency [7] | outcome [8] | outcome [9] | outcome [10] | Potency [11] | Potency [12] | Potency [13] | outcome [14] | outcome [15] | outcome [19] | Potency [17] | outcome [18]

CCCCC(CC)CCC(CC(C)C)OS(=O)(=O)O (stereo not drawn)
inactive: Potency [1] | Potency [2] | Potency [3] | Potency [4] | Potency [5] | Potency [6] | Potency [7] | outcome [8] | outcome [9] | outcome [10] | Potency [12] | Potency [13] | outcome [14] | outcome [15] | outcome [19] | Potency [20] | Potency [17] | outcome [18]

CC(C)(C)OC=O
inactive: Potency [1] | Potency [2] | Potency [3] | Potency [4] | Potency [5] | Potency [6] | Potency [7] | outcome [8] | outcome [9] | outcome [10] | Potency [11] | Potency [13] | outcome [15] | outcome [18]

CN(C)c1cc(NC(=O)CNC(C)(C)C)c(O)c2c1C[C@H]1C[C@H]3[C@H](N(C)C)C(=O)C(C(N)=O)=C(O)[C@@]3(O)C(=O)C1=C2O
inactive: Potency [1] | Potency [2] | Potency [3] | Potency [4] | Potency [5] | Potency [6] | Potency [7] | outcome [8] | outcome [9] | outcome [10] | Potency [11] | Potency [12] | outcome [15] | Potency [16] | outcome [19] | Potency [20] | outcome [18]

CC1=C(O)C(=O)CO1
inactive: Potency [1] | Potency [2] | Potency [3] | Potency [4] | Potency [5] | Potency [6] | Potency [7] | outcome [8] | outcome [9] | outcome [10] | Potency [11] | outcome [14] | outcome [15] | outcome [19] | Potency [17] | outcome [18]

C[C@@H]1CC[C@@]2(OC1)O[C@H]1C[C@H]3[C@@H]4CC[C@H]5C[C@@H](O)CC[C@]5(C)[C@H]4CC(=O)[C@]3(C)[C@H]1[C@@H]2C
inactive: cytotoxicity [1] -7.96% [at 6.97 µM] | cytotoxicity increase [2] -2.78% [at 6.97 µM] | activity change, negative = cytotoxicity [3] 0.253% [at 6.97 µM] | cytotoxicity increase [4] -0.706% [at 6.97 µM] | cytotoxicity [5] 2.51% [at 6.97 µM] | cytotoxicity increase [6] -3.63% [at 6.97 µM] | cytotoxicity increase [7] -0.568% [at 6.97 µM] | activity change, negative = cytotoxic [8] 0.914% [at 6.97 µM] | activity change, negative = cytotoxicity [9] -0.905% [at 6.97 µM] | activity change, negative = cytotoxicity [10] 2.92% [at 6.97 µM] | activity change, negative = cytotoxicity [12] 5.89% [at 6.97 µM] | cytotoxicity increase [13] -0.434% [at 6.97 µM] | activity change, negative = cytotoxicity [14] -0.428% [at 8.39 µM] | viability change, negative = cytotoxic [15] 4.91% [at 8.39 µM] | activity change, negative = inhibition [19] 0.329% [at 8.39 µM] | Potency [20] | activity change, negative = cytotoxicity [18] 4.19% [at 8.39 µM]
